# Hit rate of the full screen: of about 63,000 compounds, about 1,100 (1.7%) were called active. Cut-off read from the data, not from the text of the source: active = cytotoxicity above about 50%; inactive = the rest. This excerpt belongs to a sample that is enriched for actives. Potency and affinity values are given separately.
# Experiment: cytotoxicity in HPDE-C7 cells, cell-based, fluorescence, HTS (AID 430);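 note: cells exposed to compound for 48 hours before viability readout; 0% = vehicle and 100% = reference cytotoxic drug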
# Conditions: HPDE-C7 pancreatic duct cells viability, at 10 µM, active compounds read high
row,SMILES,cytotoxicity
1,COc1ccc(C(=O)CSC2=C(C#N)C3(CCCCC3)C(C#N)=C(N)N2)cc1,22.5% (inactive)
2,N#Cc1c(/N=C/N2CCCC2)oc(-c2ccccc2)c1-c1ccccc1,13.1% (inactive)
3,Cc1cc(C)nc(SCC(=O)c2ccc(O)cc2O)n1,-21% (inactive)
4,Nc1nnc(SCc2ccccc2Cl)s1,8.4% (inactive)
5,Cc1nc(NC2=NCN(C3CCCCC3C)CN2)nc2ccccc12 (stereo unspecified),-2.8% (inactive)
6,COc1ccc(C(=O)O)cc1F,-2.5% (inactive)
7,Cc1cc(=O)c2cc(Cl)ccc2[nH]1,-15% (inactive)
8,Cc1nn(-c2ccccc2)c(OC(=O)c2cccs2)c1S(=O)(=O)c1ccccc1,-5.8% (inactive)
9,COc1ccc(Cl)c(Cn2c(NCC(C)O)nc3c2c(=O)n(C)c(=O)n3C)c1 (stereo unspecified),-9.9% (inactive)
10,COCCOC(=O)C1=C(C)NC(SCC(=O)NC(C)(C)C)=C(C#N)C1c1ccco1 (stereo unspecified),10.7% (inactive)
11,Brc1ccc2[nH]ncc2c1,-5.6% (inactive)
12,COC(=O)c1ccccc1NS(=O)(=O)c1ccc2c3c(cccc13)C(=O)N2,24.2% (inactive)
13,CCOCc1nnc(NC(=O)CSCc2ccccc2)s1,-3.4% (inactive)
14,c1ccc2c(c1)CCN(c1ncnc3nc[nH]c13)C2,-4.2% (inactive)
15,CCOC(=O)CSC1=C(C#N)C(c2ccco2)C(C(=O)Nc2cccc(C(F)(F)F)c2)=C(C)N1 (stereo unspecified),12.4% (inactive)
16,Cc1sc2nc3n(c(=O)c2c1C)CCCS3,3.5% (inactive)
17,COc1ccc(S(=O)(=O)N(CC(=O)N2CCOCC2)c2cc(Cl)ccc2OC)cc1OC,-21.9% (inactive)
18,CCOC(=O)c1sc(NC(=O)c2c(C)nn(Cc3ccccc3)c2C)cc1C,72.7% (active)
19,c1ccc(-c2ccc(OCCOCCn3cncn3)cc2)cc1,-14.6% (inactive)
20,CCOC(=O)c1ccc(NC(=O)CCc2nc(-c3ccccc3)no2)cc1,-1.1% (inactive)
21,C=CCn1c(=N)n(CC(=O)O)c2ccccc21,-15.2% (inactive)
22,Fc1ccccc1CSc1nnnn1-c1ccc2c(c1)OCO2,-2% (inactive)
23,Cn1c(CNc2ccc(Cl)cc2)nc2ccccc21,-13% (inactive)
24,O=C(NC1c2ccccc2-c2ccccc21)N1CCOCC1,1.5% (inactive)
25,Cc1c(C(=O)OCc2ccccc2)[nH]c2c1C(=O)CC(c1ccco1)C2 (stereo unspecified),65.7% (active)
26,Cc1c(C(=O)O)sc2ncn(C)c(=O)c12,-7.5% (inactive)
